We go through 37 compounds from PubChem BioAssay (NCI).

SMILES strings stand for the structures. This is part of a sample that, as a whole, favours compounds with a hit. Of some 83,000 tested, about 20% had one in any assay.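 Single-dose data. Exposure time 48 hours. Values below 10 considered active.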 Unmarked numbers belong to inactive results. Activity calls are given as the source filed them.

The subject of one experiment is MDA-MB-231 breast. The experiment in a line: NCI-60 one-dose screen, 48 h (100 = growth as untreated, 0 = no growth, -100 = all killed). The following applies: 10 µM unless noted.
As to `CCCCCCCCCCCCNC(=O)N[C@H](C(=O)N[C@H]1/C=C/OCCNC(=O)/C=C/[C@H](C(C)C)NC1=O)C(C)C`, the growth was 81.2%.

As to `COc1ccc(-n2nc(C(=O)Nc3ccc(F)cc3)nc2-c2cc(OC)c(OC)c(OC)c2)cc1`, the growth is 93.9%.

In the case of `COc1ccc2c(c1)OC1=C(C(=O)OC1)C2c1cc(OC)c2c(c1)OCCO2` (centres undefined), the growth is 25%.

As to `O=S1(=O)NCCN1CCNc1nccc(-c2c(-c3cccc(O)c3)nc3sccn23)n1`, the growth is 86.8%.

On to `O=C(CC(=O)C(F)(F)C(F)(F)C(F)(F)F)c1cc2ccccc2o1`, for which the growth is 100%.

For the compound `Clc1cc2nc(-c3ccccc3)c(-c3ccccc3)nc2cc1Cl`, the growth is 88%.

On to `CC(C)(C)c1ccc(C(=O)Nc2sc3cc(O)ccc3c2C(N)=O)cc1`, for which the growth was 76%.

On to `CC1=CCC2C1CC=C(C)C(CC[C@H]1[C@@](C)(O)CCC3OC(C)(C)[C@H](OC(=O)c4ccccc4)CC[C@@]31C)C2(C)C` (some centres undefined), for which the growth is 88%.

As for `CC(=O)C1CCC2C3CC(C)=C4CC(O)CCC4(C)C3CCC12C` (centres undefined), the growth was 101%.

`CCN(CCC#N)c1ccccc1`: the growth is 89.9%.

As to `O=S1(=O)NCCCN1CCNc1nccc(-c2c(-c3cccc(O)c3)nc3sccn23)n1`, the growth is 50.7%.

Turning to `COc1ccc(-c2conc2-n2nc(-c3ccccc3)nc2-c2ccccc2)cc1`, the growth was 94%.

`COc1ccccc1CNCCCN1C(=O)c2ccc3c4c(ccc(c24)C1=O)C(=O)N(CCCCNCCCN)C3=O`: the growth was 9.1% (active).

`Cc1ccc(C(=O)CC(=O)C(F)(F)C(F)(F)C(F)(F)F)s1`: the growth was 92.1%.

Turning to `O=C1CCCN1C(O)CCN(Cc1ccccc1)Cc1ccc(Cl)cc1` (centres undefined), the growth is 112%.

As to `Nc1c(N)c2ccccc2c2ccccc12`, the growth is 85.3%.

On to `CCOC(=O)C1=C(C)NC(=S)NC1c1ccccc1` (centres undefined), for which the growth is -95.7% (active).

As to `CCOC(=O)C1=C(C(=O)OCC)N(c2cc(OC)c(OC)c(OC)c2)C(N)=C(C#N)C1c1cc(=O)[nH]c2ccccc12` (centres undefined), the growth was 87.8%.

Take `CC(=O)Nc1ccc(/C=N/N2CCCCCC2)cc1`: the growth is 74.7%.

In the case of `CCOC(=O)c1cnc(SCC)nc1SC#N`, the growth is 98.2%.

For `COc1cc(OC)c(C(=O)/C=C/c2cccc(OC(C)=O)c2)cc1CC=C(C)C`, the growth is 77.6%.

In the case of `COc1cc2ccc(C(C)=O)cc2cc1OC`, the growth is 109%.

Regarding `CN1CCCN(CCNc2nccc(-c3c(-c4cccc(O)c4)nc4sccn34)n2)S1(=O)=O`, the growth is 44.9%.

On to `CCN(CC)c1ccc(/C=C2/NC(=O)NC2=O)cc1`, for which the growth is 57.5%.

Take `CCOC(=O)c1ccc2c(c1)[n+](=O)c(C(=O)c1ccc3ccccc3c1)c(C(F)(F)F)n2[O-]`: the growth was -99.4% (active).

Another experiment relates to RXF 393 renal. The description is as above. As to conditions: 10 µM unless noted.
For `COc1cc(C2CC(=O)Nc3c2cnn3C)cc(OC)c1OC` (centres undefined), the growth was 124%.

Take `C=C(c1ccc(C(=O)NCCCn2ccnc2)cc1)c1cc2c(cc1C)C(C)(C)CCC2(C)C`: the growth was 35.8%.

As for `Nc1c(Br)cc2c(c1Br)Cc1cc(Cl)ccc1-2`, the growth is 106%.

Turning to `CCCCCCCCCCCCNC(=O)N[C@H](C(=O)N[C@H]1/C=C/CCNC(=O)/C=C/[C@H](C)NC1=O)C(C)C`, the growth is -98.8% (active).

For the compound `C=C(C)[C@@H]1CC[C@]2(C(=O)NS(=O)(=O)c3ccccc3)CC[C@]3(C)[C@H](CC[C@@H]4[C@@]5(C)CC[C@H](OC(=O)NS(=O)(=O)c6ccccc6)C(C)(C)[C@@H]5CC[C@]43C)[C@@H]12`, the growth is -25.9% (active).

Turning to `Cc1cc(-c2ccccc2)on1`, the growth is 119%.

As to `CNC(=O)c1c(NC(=O)c2cccc(C(F)(F)F)c2)sc2c1CCC(=O)C2`, the growth was -18.9% (active).

On to `COc1ccccc1/C=C/C(=O)CCC(=O)O`, for which the growth is 127%.

Regarding `NNc1ccc(S(N)(=O)=O)cc1`, the growth is 105%.

`CCc1c(C)c2ccc(O)c(-c3cc(-c4ccccc4)c(C#N)c(=O)[nH]3)c2oc1=O`: the growth was 99.2%.

On to `O=C1OCC2=C1C(c1ccccc1)c1cc3c(cc1N2CCO)OCO3` (centres undefined), for which the growth is 24.8%.

As for `CCCCCCCCCCCCNC(=O)N[C@H](C(=O)N[C@H]1/C=C/OCCNC(=O)/C=C/[C@H](C(C)C)NC1=O)C(C)C`, the growth was 83.6%.

Take `COc1ccc2c(c1)OC1=C(C(=O)OC1)C2c1cc(OC)c2c(c1)OCCO2` (centres undefined): the growth was 37.7%.

Take `O=S1(=O)NCCN1CCNc1nccc(-c2c(-c3cccc(O)c3)nc3sccn23)n1`: the growth was 111%.

Consider `O=C(CC(=O)C(F)(F)C(F)(F)C(F)(F)F)c1cc2ccccc2o1`, for which the growth was 116%.

On to `Clc1cc2nc(-c3ccccc3)c(-c3ccccc3)nc2cc1Cl`, for which the growth is 110%.

For `CC(C)(C)c1ccc(C(=O)Nc2sc3cc(O)ccc3c2C(N)=O)cc1`, the growth was 70.6%.

On to `CC1=CCC2C1CC=C(C)C(CC[C@H]1[C@@](C)(O)CCC3OC(C)(C)[C@H](OC(=O)c4ccccc4)CC[C@@]31C)C2(C)C` (some centres undefined), for which the growth is 69.8%.

On to `CC(=O)C1CCC2C3CC(C)=C4CC(O)CCC4(C)C3CCC12C` (centres undefined), for which the growth is 111%.

For the compound `CCCCCCCCCCCCCC`, the growth was 112%.

With `CCN(CCC#N)c1ccccc1`, the growth was 122%.

In the case of `O=S1(=O)NCCCN1CCNc1nccc(-c2c(-c3cccc(O)c3)nc3sccn23)n1`, the growth is 64.3%.

For the compound `COc1ccc(-c2conc2-n2nc(-c3ccccc3)nc2-c2ccccc2)cc1`, the growth is 113%.

For the compound `COc1ccccc1CNCCCN1C(=O)c2ccc3c4c(ccc(c24)C1=O)C(=O)N(CCCCNCCCN)C3=O`, the growth is -4.56% (active).

As for `Cc1ccc(C(=O)CC(=O)C(F)(F)C(F)(F)C(F)(F)F)s1`, the growth is 111%.

In the case of `O=C1CCCN1C(O)CCN(Cc1ccccc1)Cc1ccc(Cl)cc1` (centres undefined), the growth was 123%.

On to `Nc1c(N)c2ccccc2c2ccccc12`, for which the growth is 109%.

As for `CCOC(=O)C1=C(C)NC(=S)NC1c1ccccc1` (centres undefined), the growth is 117%.

Turning to `CCOC(=O)C1=C(C(=O)OCC)N(c2cc(OC)c(OC)c(OC)c2)C(N)=C(C#N)C1c1cc(=O)[nH]c2ccccc12` (centres undefined), the growth is 99.5%.

In the case of `CC(=O)Nc1ccc(/C=N/N2CCCCCC2)cc1`, the growth was 105%.

Consider `CCOC(=O)c1cnc(SCC)nc1SC#N`, for which the growth is 173%.

In the case of `CN1CCCN(CCNc2nccc(-c3c(-c4cccc(O)c4)nc4sccn34)n2)S1(=O)=O`, the growth was 41.3%.

Regarding `CCN(CC)c1ccc(/C=C2/NC(=O)NC2=O)cc1`, the growth was 50.3%.

For `CCOC(=O)c1ccc2c(c1)[n+](=O)c(C(=O)c1ccc3ccccc3c1)c(C(F)(F)F)n2[O-]`, the growth was -71.2% (active).
